# Results: PubChem BioAssay AID1159580 (chemical genetic matrix, 2015)
# The whole screen tested about 5,500 compounds, of which about 2,000 (36%) were called active. Another 18% or so got no clear call; they are omitted. Some of the results follow. Unmarked numbers belong to inactive results. No stated cut-off is given here; in the data, active means normalized growth mostly below about 0.91 (no sharp cut-off); inconclusive means no clear call, values can overlap the other calls; inactive means mostly above about 0.92.
# Assay: chemical genetic growth profiling, strain panel (AID 1159580);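 further: tested at 20 µM; growth read once vehicle control cultures reached saturation at 30 °C; 1 = growth at the plate median or of vehicle wells; lower values mean less growth of the strain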
# Conditions: growth OD
# [1] = S. cerevisiae deletion strains, locus YAL013W, strain DEP1, hits give low values
# [2] = S. cerevisiae deletion strains, locus YDR150W, strain NUM1, hits give low values
# [3] = S. cerevisiae deletion strains, locus YGR229C, strain SMI1, hits give low values
# [4] = S. cerevisiae deletion strains, locus YJR075W, strain HOC1, hits give low values
# [5] = S. cerevisiae deletion strains, locus YMR263W, strain SAP30, hits give low values
# [6] = S. cerevisiae deletion strains, locus YPL241C, strain CIN2, hits give low values
# [7] = S. cerevisiae deletion strains, locus YBR229C, strain ROT2, hits give low values
# [8] = S. cerevisiae deletion strains, locus YDL101C, strain DUN1, hits give low values
# [9] = S. cerevisiae deletion strains, locus YEL061C, strain CIN8, hits give low values
# [10] = S. cerevisiae deletion strains, locus YGR078C, strain PAC10, hits give low values
# [11] = S. cerevisiae deletion strains, locus YHR030C, strain SLT2, hits give low values
# [12] = S. cerevisiae deletion strains, locus YHR087W, strain rtc3, hits give low values
# [13] = S. cerevisiae deletion strains, locus YJR043C, strain POL32, hits give low values
# [14] = S. cerevisiae deletion strains, locus YLR039C, strain RIC1, hits give low values
# [15] = S. cerevisiae deletion strains, locus YLR058C, strain SHM2 (second series), hits give low values
# [16] = S. cerevisiae deletion strains, locus YLR085C, strain ARP6, hits give low values
# [17] = S. cerevisiae deletion strains, locus YLR262C, strain YPT6, hits give low values
# [18] = S. cerevisiae deletion strains, locus YML094W, strain GIM5, hits give low values
# [19] = S. cerevisiae deletion strains, locus YMR219W, strain ESC1, hits give low values
# [20] = S. cerevisiae deletion strains, locus YNL128W, strain TEP1, hits give low values
# [21] = S. cerevisiae deletion strains, locus YNL153C, strain GIM3, hits give low values
# [22] = S. cerevisiae deletion strains, locus YNL298W, strain CLA4 (second series), hits give low values
# [23] = S. cerevisiae deletion strains, locus YNL322C, strain KRE1, hits give low values
# [24] = S. cerevisiae deletion strains, locus YNR030W, strain Alg12, hits give low values
# [25] = S. cerevisiae deletion strains, locus YPL055C, strain LGE1, hits give low values
# [26] = S. cerevisiae deletion strains, locus YPR135W, strain CTF4, hits give low values
# [27] = S. cerevisiae strains, strain wild type, hits give low values
compound,measurement,setting,value
NCCS(=O)O,normalized growth,[1],1.01
same,normalized growth,"S. cerevisiae deletion strains, locus YAL040C, strain CLN3, hits give low values",0.998
same,normalized growth,"S. cerevisiae deletion strains, locus YCL061C, strain MRC1 (second series), hits give low values",1.01
same,normalized growth,[2],1
same,normalized growth,"S. cerevisiae deletion strains, locus YDR363W, strain ESC2, hits give low values",1.02
same,normalized growth,"S. cerevisiae deletion strains, locus YER002W, strain NOP16, hits give low values",1
same,normalized growth,[3],1
same,normalized growth,[4],1.01
same,normalized growth,[5],1.01
same,normalized growth,"S. cerevisiae deletion strains, locus YMR307W, strain GAS1, hits give low values",1.01
same,normalized growth,"S. cerevisiae deletion strains, locus YNL175C, strain NOP13, hits give low values",1
same,normalized growth,"S. cerevisiae deletion strains, locus YNL197C, strain WHI3, hits give low values",1
same,normalized growth,"S. cerevisiae deletion strains, locus YNL224C, strain SQS1, hits give low values",0.991
same,normalized growth,"S. cerevisiae deletion strains, locus YOR083W, strain WHI5 (second series), hits give low values",1.03
same,normalized growth,[6],1
CC(=O)c1ccccc1OC(=O)c1c(-c2c(Cl)cccc2Cl)noc1C,normalized growth,[1],0.996
same,normalized growth,[7],0.994
same,normalized growth,"S. cerevisiae deletion strains, locus YCL061C, strain MRC1, hits give low values",0.996
same,normalized growth,[8],1.02
same,normalized growth,[2],0.882
same,normalized growth,[9],1.01
same,normalized growth,[10],1.01
same,normalized growth,[3],0.998
same,normalized growth,[11],0.834
same,normalized growth,[12],0.988
same,normalized growth,[13],0.984
same,normalized growth,[4],1.01
same,normalized growth,"S. cerevisiae deletion strains, locus YKL190W, strain CNB1, hits give low values",0.995
same,normalized growth,[14],0.923
same,normalized growth,[15],1
same,normalized growth,[16],0.985
same,normalized growth,[17],0.935
same,normalized growth,[18],1.04
same,normalized growth,[19],1
same,normalized growth,[5],0.991
same,normalized growth,[20],1
same,normalized growth,[21],1
same,normalized growth,[22],1.02
same,normalized growth,[23],1.01
same,normalized growth,[24],1
same,normalized growth,[25],1.02
same,normalized growth,[6],0.996
same,normalized growth,[26],1.12
same,normalized growth,[27],1.01
Cc1onc(-c2ccccc2)c1C(=O)On1c(-c2ccccc2)nc2ccccc2c1=O,normalized growth,[1],0.963
same,normalized growth,[7],0.988
same,normalized growth,[8],0.944
same,normalized growth,"S. cerevisiae deletion strains, locus YDL134C, strain PPH21, hits give low values",0.922 (active)
same,normalized growth,[2],0.902
same,normalized growth,[9],0.933
same,normalized growth,[10],0.953
same,normalized growth,[11],0.196 (active)
same,normalized growth,[12],1.05
same,normalized growth,[13],0.987
same,normalized growth,[4],0.92
same,normalized growth,[14],0.236 (active)
same,normalized growth,[15],0.979
same,normalized growth,[16],0.537 (active)
same,normalized growth,[17],0.21 (active)
same,normalized growth,[18],0.934
same,normalized growth,[19],0.953
same,normalized growth,[5],0.932
same,normalized growth,[20],0.961
same,normalized growth,[21],1
same,normalized growth,[22],0.816 (active)
same,normalized growth,[23],0.928 (active)
same,normalized growth,[24],0.852 (active)
same,normalized growth,"S. cerevisiae deletion strains, locus YOL006C, strain TOP1, hits give low values",0.63 (active)
same,normalized growth,[25],0.973
same,normalized growth,[6],0.82 (active)
same,normalized growth,[26],0.368 (active)
same,normalized growth,[27],0.888 (active)
